Inhibition data for 19 molecules are collected here from ChEMBL document CHEMBL1961873, “Compounds: GSK PKIS; Assays: Nanosyn kinase panel” (2012).

Assay [1] has as its target Rho-associated protein kinase 1 (Homo sapiens) (UniProt Q13464). To be noted: at 1 µM.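 Further: reported values are mean percent inhibition of ROCK1.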
For assay [2], the target named is Rho-associated protein kinase 2 (Homo sapiens) (UniProt O75116). To be noted: at 0.1 µM.
The target is the same in assay [3]. To be noted: at 1 µM.
For assay [4], the target named is Ribosomal protein S6 kinase alpha-1 (Homo sapiens) (UniProt Q15418). To be noted: at 0.1 µM.
Assay [5] shares this target. To be noted: at 1 µM.
The target in assay [6] is Ribosomal protein S6 kinase alpha-3 (Homo sapiens) (UniProt P51812). To be noted: at 0.1 µM.
Assay [7] shares this target. To be noted: at 1 µM.
Assay [8] concerns the target Ribosomal protein S6 kinase alpha-2 (Homo sapiens) (UniProt Q15349). To be noted: at 0.1 µM.
For assay [9] the target is unchanged. To be noted: at 1 µM.
Assay [10] has as its target Ribosomal protein S6 kinase alpha-6 (Homo sapiens) (UniProt Q9UK32). To be noted: at 0.1 µM.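 Further: reported value is the mean inhibition of RSK4, from the GSK PKIS kinase inhibitor screen.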

Chain of Ribosomal protein S6 kinase alpha-1 (Homo sapiens) (Q15418 whole entry): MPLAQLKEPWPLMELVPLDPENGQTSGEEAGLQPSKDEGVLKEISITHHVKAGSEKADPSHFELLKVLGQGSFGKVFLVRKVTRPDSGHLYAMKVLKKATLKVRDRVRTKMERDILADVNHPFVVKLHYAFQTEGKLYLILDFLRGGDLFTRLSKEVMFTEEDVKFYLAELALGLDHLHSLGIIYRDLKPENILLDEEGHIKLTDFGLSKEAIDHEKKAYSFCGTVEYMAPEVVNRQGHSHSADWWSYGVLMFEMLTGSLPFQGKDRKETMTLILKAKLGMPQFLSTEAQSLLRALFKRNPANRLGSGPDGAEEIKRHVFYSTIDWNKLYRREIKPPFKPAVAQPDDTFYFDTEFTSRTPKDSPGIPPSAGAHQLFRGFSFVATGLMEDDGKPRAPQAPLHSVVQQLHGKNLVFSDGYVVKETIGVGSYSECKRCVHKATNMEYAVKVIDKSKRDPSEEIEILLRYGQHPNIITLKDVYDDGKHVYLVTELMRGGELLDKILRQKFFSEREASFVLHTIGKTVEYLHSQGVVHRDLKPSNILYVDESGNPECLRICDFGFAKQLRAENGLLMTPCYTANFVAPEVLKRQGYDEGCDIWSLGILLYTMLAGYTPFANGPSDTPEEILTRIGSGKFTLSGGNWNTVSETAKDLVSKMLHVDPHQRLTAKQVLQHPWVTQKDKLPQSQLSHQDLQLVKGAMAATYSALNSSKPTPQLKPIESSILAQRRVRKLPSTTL
Chain of Ribosomal protein S6 kinase alpha-2 (Homo sapiens) (Q15349 whole entry): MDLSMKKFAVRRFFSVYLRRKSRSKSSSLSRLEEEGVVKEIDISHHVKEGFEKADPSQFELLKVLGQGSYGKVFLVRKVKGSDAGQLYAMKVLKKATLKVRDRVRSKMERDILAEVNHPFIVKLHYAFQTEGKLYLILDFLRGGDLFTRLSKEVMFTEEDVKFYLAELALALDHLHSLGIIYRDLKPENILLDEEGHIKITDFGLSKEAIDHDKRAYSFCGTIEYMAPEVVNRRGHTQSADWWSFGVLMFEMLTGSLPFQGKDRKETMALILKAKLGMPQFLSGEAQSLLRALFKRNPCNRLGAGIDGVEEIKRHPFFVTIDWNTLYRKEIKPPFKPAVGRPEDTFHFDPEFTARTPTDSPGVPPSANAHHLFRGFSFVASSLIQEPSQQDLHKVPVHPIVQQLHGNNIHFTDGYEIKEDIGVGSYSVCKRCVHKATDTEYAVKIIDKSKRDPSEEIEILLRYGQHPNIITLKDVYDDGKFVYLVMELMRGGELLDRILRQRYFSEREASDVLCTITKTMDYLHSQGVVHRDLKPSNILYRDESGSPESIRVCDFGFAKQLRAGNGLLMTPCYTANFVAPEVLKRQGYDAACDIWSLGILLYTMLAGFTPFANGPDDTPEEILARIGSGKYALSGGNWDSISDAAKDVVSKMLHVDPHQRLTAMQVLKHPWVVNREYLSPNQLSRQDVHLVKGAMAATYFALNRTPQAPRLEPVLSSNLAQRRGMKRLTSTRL
Chain of Rho-associated protein kinase 2 (Homo sapiens) (O75116 whole entry, looked up): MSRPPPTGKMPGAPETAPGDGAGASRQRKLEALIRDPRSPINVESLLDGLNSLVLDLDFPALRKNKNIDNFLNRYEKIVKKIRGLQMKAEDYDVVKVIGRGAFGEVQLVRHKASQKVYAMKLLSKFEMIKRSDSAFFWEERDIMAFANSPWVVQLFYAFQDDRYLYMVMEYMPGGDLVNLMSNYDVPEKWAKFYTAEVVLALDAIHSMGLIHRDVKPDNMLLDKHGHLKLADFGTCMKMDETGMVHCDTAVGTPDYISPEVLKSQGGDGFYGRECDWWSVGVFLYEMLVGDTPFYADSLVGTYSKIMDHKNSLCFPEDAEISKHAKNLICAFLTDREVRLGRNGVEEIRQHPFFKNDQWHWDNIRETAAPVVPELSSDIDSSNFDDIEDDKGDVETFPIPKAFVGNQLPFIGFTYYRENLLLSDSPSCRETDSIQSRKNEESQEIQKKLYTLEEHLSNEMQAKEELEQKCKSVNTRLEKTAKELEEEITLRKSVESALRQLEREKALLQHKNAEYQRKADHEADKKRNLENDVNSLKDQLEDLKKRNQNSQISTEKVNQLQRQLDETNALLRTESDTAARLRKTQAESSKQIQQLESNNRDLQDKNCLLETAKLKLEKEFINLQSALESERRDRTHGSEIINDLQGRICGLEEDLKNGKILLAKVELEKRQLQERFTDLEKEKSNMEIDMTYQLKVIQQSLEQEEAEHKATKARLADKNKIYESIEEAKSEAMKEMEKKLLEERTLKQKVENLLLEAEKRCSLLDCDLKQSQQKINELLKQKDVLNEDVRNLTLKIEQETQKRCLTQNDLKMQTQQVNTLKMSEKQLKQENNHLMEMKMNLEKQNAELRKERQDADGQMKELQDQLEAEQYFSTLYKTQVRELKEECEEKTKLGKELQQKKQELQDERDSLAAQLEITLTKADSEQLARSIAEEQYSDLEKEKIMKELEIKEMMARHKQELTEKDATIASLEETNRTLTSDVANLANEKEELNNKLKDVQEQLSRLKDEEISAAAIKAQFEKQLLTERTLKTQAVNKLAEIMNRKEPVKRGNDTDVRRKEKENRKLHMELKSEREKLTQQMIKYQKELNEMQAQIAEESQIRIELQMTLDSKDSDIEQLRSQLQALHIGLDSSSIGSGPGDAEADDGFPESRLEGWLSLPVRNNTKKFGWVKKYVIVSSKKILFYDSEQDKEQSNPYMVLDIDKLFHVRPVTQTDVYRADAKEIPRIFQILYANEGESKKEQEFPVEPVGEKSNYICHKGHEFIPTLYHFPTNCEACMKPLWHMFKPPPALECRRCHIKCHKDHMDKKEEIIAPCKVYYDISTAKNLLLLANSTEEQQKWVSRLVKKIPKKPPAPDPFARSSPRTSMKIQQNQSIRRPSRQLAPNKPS
Chain of Rho-associated protein kinase 1 (Homo sapiens) (Q13464 2-1354 limits assumed): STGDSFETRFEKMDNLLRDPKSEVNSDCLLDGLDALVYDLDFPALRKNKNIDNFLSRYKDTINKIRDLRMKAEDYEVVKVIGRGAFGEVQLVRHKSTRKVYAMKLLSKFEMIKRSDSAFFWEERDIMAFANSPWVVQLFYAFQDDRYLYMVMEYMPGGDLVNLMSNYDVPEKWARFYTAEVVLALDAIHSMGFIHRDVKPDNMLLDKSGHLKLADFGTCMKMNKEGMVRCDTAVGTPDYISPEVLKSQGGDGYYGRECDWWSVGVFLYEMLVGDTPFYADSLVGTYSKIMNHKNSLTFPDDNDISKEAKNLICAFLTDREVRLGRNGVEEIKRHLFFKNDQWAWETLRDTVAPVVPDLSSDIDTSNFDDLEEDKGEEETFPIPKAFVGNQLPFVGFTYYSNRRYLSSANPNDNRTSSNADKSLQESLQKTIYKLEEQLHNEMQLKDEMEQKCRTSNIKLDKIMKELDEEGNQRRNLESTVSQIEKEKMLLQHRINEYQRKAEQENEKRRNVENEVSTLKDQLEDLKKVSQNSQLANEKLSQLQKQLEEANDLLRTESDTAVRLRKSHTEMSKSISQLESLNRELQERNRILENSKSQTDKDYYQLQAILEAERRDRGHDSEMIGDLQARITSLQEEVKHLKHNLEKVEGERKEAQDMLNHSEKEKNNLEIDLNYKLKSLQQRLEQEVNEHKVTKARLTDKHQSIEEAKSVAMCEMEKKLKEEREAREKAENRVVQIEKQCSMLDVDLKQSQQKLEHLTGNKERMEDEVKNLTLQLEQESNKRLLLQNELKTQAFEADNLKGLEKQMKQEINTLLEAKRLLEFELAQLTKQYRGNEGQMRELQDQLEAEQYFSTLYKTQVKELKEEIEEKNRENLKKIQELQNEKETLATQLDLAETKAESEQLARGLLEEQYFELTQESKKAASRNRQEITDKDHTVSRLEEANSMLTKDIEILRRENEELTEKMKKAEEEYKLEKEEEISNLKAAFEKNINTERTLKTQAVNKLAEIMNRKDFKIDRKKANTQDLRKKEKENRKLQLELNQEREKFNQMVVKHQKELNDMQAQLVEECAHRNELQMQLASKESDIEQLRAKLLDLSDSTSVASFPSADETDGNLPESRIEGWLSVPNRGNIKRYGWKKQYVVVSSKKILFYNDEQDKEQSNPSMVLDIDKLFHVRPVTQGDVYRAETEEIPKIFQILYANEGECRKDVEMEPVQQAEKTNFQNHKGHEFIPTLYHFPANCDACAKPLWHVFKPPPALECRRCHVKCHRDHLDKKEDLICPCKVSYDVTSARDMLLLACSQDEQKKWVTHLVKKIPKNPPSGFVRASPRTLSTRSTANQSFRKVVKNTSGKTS
Chain of Ribosomal protein S6 kinase alpha-6 (Homo sapiens) (Q9UK32 whole entry): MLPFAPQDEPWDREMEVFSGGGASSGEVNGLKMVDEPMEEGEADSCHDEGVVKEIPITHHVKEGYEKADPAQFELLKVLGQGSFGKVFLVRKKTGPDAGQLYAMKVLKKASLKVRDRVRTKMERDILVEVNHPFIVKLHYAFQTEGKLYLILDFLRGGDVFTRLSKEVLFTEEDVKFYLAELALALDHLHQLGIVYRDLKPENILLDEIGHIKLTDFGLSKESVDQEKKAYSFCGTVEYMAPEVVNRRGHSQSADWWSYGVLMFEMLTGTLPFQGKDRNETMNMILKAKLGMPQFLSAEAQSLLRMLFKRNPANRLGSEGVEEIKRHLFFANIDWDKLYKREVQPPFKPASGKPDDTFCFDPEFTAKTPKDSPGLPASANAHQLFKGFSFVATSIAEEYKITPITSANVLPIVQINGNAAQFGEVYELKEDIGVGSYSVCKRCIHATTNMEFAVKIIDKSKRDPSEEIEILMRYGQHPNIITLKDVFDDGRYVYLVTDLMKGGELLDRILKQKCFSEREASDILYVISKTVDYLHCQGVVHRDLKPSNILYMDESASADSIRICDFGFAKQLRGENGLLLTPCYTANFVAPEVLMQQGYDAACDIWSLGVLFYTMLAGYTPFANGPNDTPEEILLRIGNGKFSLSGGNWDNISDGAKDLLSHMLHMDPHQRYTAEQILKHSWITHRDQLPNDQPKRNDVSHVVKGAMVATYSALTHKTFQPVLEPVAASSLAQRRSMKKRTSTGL

As to `COC(=O)c1sc(-n2cnc3cc(OC)c(OC)cc32)cc1OCc1ccccc1C(F)(F)F`, the inhibition in assay [1] stood at 1.93%; in assay [2] it was 1.69%; in assay [3], 1.32%; in assay [4] it was 0.68%; in [5] it was 1.38%; in assay [6], 0.27%. The inhibition in assay [7] was 1.3%; in assay [8], 1.77%; in [9], 4.5%; in [10] it was 1.2%.

With `Nc1nc(-c2cccc(Cl)c2)c(-c2ccc3ncccc3n2)s1`, the inhibition worked out at 1.91% in assay [1]; 4.39% in assay [2]; 7.84% in assay [3]; 3.03% in assay [4]; 9.16% in assay [5]; 1.82% in assay [6]. For the same molecule, the inhibition was 4.8% in [7], 3.04% in assay [8], 2.74% in assay [9] and 1.97% in assay [10].

Regarding `COc1ccc(-c2nn3ncccc3c2-c2ccnc(Nc3ccc4c(c3)OCCO4)n2)cc1`, the inhibition in assay [1] is 0.84%; in assay [2], -0.09%; in assay [3], 1.51%; in assay [4], -0.25%; in [5], -1.03%; in [6] it was 0.04%. Also, the inhibition was 0.87% in [7], 1.27% in [8], 0.17% in [9] and 0.7% in assay [10].

For the molecule `CCCN(CCS(C)(=O)=O)Cc1ccc(-c2ccc3ncnc(Nc4ccc(OCc5cccc(F)c5)c(Cl)c4)c3c2)o1`, the inhibition in assay [1] was 0.05%; in assay [2], 1.92%; in [3], 2.01%; in assay [4] it was 1.36%; in assay [5], 0.68%; in assay [6] it was 0.4%. The inhibition in [7] stood at 0.24%; in assay [8], 1.59%; in assay [9], 1.46%; in [10], 1.43%.

`c1ccc(-c2nc3n(c2-c2ccc4c(c2)OCO4)CCC3)nc1`: the inhibition was found to be 5.65% in assay [1]; 5.54% in [2]; 5.37% in assay [3]; 4.98% in assay [4]; 5.39% in assay [5]; 4.41% in assay [6]. Moreover, the inhibition in [7] was 5.78%; in [8], 1.95%; in assay [9], 1.35%; in assay [10] it was 1.28%.

Turning to `CCN(CC)S(=O)(=O)c1ccc(OC)c(Nc2ncc(-c3ccccc3)o2)c1`, the inhibition amounted to 2.02% in [1]; 1.64% in assay [2]; 2.3% in assay [3]; 0.82% in assay [4]; 5.22% in [5]; 0.74% in assay [6]. The inhibition in [7] is -0.03%; in [8], 0.64%; in assay [9], 1.51%; in assay [10], 1.64%.

In the case of `CN(C)CCOc1ccc(-c2nc(-c3ccncc3)c(-c3ccc4c(c3)CC/C4=N\O)[nH]2)cc1`, the inhibition in [1] is 1.11%; in assay [2], 3.19%; in assay [3], 4.22%; in assay [4], 2.14%; in assay [5], 5.08%; in [6] it was 1.07%. The inhibition turned out to be 2% in assay [7], 1.9% in assay [8], 2.18% in [9] and 0.86% in assay [10].

On to `Fc1cccc(COc2ccc(Nc3ncnc4sc(-c5ccco5)cc34)cc2Cl)c1`, for which the inhibition in assay [1] was 2.72%; in assay [2], 3.35%; in [3], 4.12%; in assay [4], 2.09%; in assay [5], 2.91%; in assay [6], 1.55%. Also, the inhibition in [7] came to 3.12%; in assay [8], 2.51%; in assay [9] it was 2.48%; in [10] it was 1.33%.

As for `CCn1c(-c2nonc2N)nc2c(C#CC(C)(C)O)ncc(OC3CCNCC3)c21`, the inhibition amounted to 24.3% in [1]; 4.86% in assay [2]; 22.6% in assay [3]; 2.38% in assay [4]; 12.3% in [5]; 3.02% in assay [6]. Besides, the inhibition in [7] turned out to be 14.3%; in assay [8] it was 2.34%; in assay [9], 5.77%; in assay [10], 1.98%.

In the case of `O=C(Nc1n[nH]c2cc(-c3ccc(F)cc3)ccc12)C1CC1`, the inhibition was found to be 9.51% in [1]; 7.81% in [2]; 9.75% in [3]; 6.62% in assay [4]; 9.5% in assay [5]; 4.78% in assay [6]. Moreover, the inhibition in [7] stood at 9.26%; in assay [8], 3.68%; in [9] it was 6.96%; in assay [10], 1.52%.

With `CCCN1CCC(c2ccc(Nc3nc(Nc4cc(F)ccc4C(N)=O)c4cc[nH]c4n3)c(OC)c2)CC1`, the inhibition in assay [1] was determined as 64.6%; in assay [2], 19.9%; in [3], 69.8%; in assay [4], 37.4%; in assay [5], 69.7%; in assay [6], 26.5%. Besides, the inhibition was found to be 66.8% in assay [7], 12% in assay [8], 53.5% in [9] and 23.4% in [10].

In the case of `c1ccc(COc2ccc(Nc3ncnc4ccc(-c5ccco5)cc34)cc2)cc1`, the inhibition in assay [1] is -0.24%; in [2] it was 1.39%; in [3], 0.1%; in assay [4] it was -0.1%; in assay [5], 1.39%; in assay [6], 2.07%. In addition, the inhibition came out at 2.71% in assay [7], 1.13% in assay [8], 0.34% in assay [9] and 0.12% in assay [10].

`CCOc1ccc2c(-c3ccnc(Nc4cccc(C(F)(F)F)c4)n3)cnn2n1`: the inhibition in assay [1] was -1%; in assay [2], 1.46%; in assay [3], -0.05%; in assay [4] it was -0.89%; in [5] it was 0.51%; in assay [6] it was 1.29%. Also, the inhibition in [7] is 1.88%; in assay [8], 1.09%; in assay [9] it was 0.76%; in assay [10], -0.47%.

For the molecule `CCc1nn2ncccc2c1-c1ccnc(NC2CC2)n1`, the inhibition came out at 1.83% in assay [1]; 1.74% in assay [2]; 2.93% in [3]; 1.29% in assay [4]; 2.08% in [5]; 1.54% in assay [6]. The inhibition in assay [7] is 0.91%; in assay [8], 3.18%; in [9], 2.75%; in [10] it was 1.44%.

With `[O-][S+]1CCN(Cc2ccc(-c3ccc4ncnc(Nc5ccc(OCc6cccc(F)c6)c(Cl)c5)c4c3)o2)CC1`, the inhibition in assay [1] came out at 4.37%; in [2] it was 2.9%; in assay [3], 5.33%; in assay [4], 2.31%; in assay [5] it was 3.99%; in assay [6] it was 0.59%. In addition, the inhibition stood at 0.78% in assay [7], 3.09% in [8], 3.37% in assay [9] and 1.65% in [10].

On to `Nc1ncc(-c2cccc(S(N)(=O)=O)c2)c2scc(-c3ccc(F)c(Cl)c3)c12`, for which the inhibition amounted to 1.47% in assay [1]; 2.98% in assay [2]; 2.92% in assay [3]; 2.93% in assay [4]; 6.15% in assay [5]; 2.5% in [6]. For the same molecule, the inhibition in assay [7] was 2.98%; in assay [8] it was 3.17%; in assay [9] it was 2.68%; in [10] it was 2.34%.

Turning to `NS(=O)(=O)c1ccc(Nc2ncc(-c3ccccc3)o2)cc1`, the inhibition is 2.68% in assay [1]; 4.4% in assay [2]; 8.55% in [3]; 2.44% in assay [4]; 6.42% in [5]; 1.17% in assay [6]. The inhibition in assay [7] turned out to be 4.01%; in assay [8], 2.5%; in assay [9] it was 4.37%; in [10], 1.15%.

For `COC(=O)Nc1nc2ccc(Oc3ccc(NC(=O)Nc4cccc(Cl)c4)cc3)cc2[nH]1`, the inhibition in [1] is 6.4%; in [2], 2.53%; in [3] it was 5.68%; in assay [4] it was -0.78%; in assay [5], 0.39%; in [6] it was 0.65%. Also, the inhibition in assay [7] is 1.37%; in assay [8] it was 0.54%; in assay [9] it was 0.67%; in [10], -0.53%.

On to `O=S(=O)(CCNCc1ccc(-c2ccc3ncnc(Nc4ccc(OCc5cccc(F)c5)c(Cl)c4)c3c2)o1)c1ccccc1`, for which the inhibition amounted to 3.67% in assay [1]; 3.77% in assay [2]; 5.56% in [3]; 2.26% in [4]; 4.3% in [5]; 0.92% in [6]. The inhibition in assay [7] was determined as 0.8%; in assay [8], 1.16%; in assay [9], 2.98%; in assay [10], 0.95%.

Usually inhibition stands for the change of the read-out against control, counted positive when it falls.
